From PMC11062922 (Nature Chemical Biology, 2023)
Read-outs that look alike come from different tables or passages of the source.

Columns and labels:
Set-up in all cases: species or system human, MV4-11 + K-562 + COLO205 + SK-N-BE2 + OVCAR-8
ACVR1 = conditions: read-out: apparent Kd, n = 1
DDR1 = conditions: read-out: apparent Kd, n = 1
DDR2 = conditions: read-out: apparent Kd, n = 1
PRKD2 = conditions: read-out: apparent Kd, compound concentrations: 100 nM and 1000 nM (sheet 'Samples'), n = 1
SIK2 = conditions: read-out: apparent Kd, n = 1
SRC = conditions: read-out: apparent Kd, compound concentrations: 100 nM and 1000 nM (sheet 'Samples'), n = 1
TGFBR1 = conditions: read-out: apparent Kd, n = 1
CDKL5 = conditions: read-out: apparent Kd, n = 1
DYRK1A = conditions: read-out: apparent Kd, n = 1
FLT3 = conditions: read-out: apparent Kd, n = 1
CSK = conditions: read-out: apparent Kd, n = 1
EPHA1 = conditions: read-out: apparent Kd, n = 1
FRK = conditions: read-out: apparent Kd, n = 1
LYN = conditions: read-out: apparent Kd, n = 1
MAPK14 = conditions: read-out: apparent Kd, n = 1
EGFR = conditions: read-out: apparent Kd, n = 1
ACAD11 = conditions: read-out: apparent Kd, n = 1
GSK3A = conditions: read-out: apparent Kd, n = 1
GSK3B = conditions: read-out: apparent Kd, n = 1
[1] = compound concentrations:100 nM and 1000 nM (sheet 'Samples')

CN1C(=O)c2ccccc2N(C)c2nc(Nc3cnn(C4CCNCC4)c3)ncc21 [XMD-17-51]
potency estimated from few doses (ACVR1; compound concentrations: 100 nM and 1000 nM (sheet 'Samples'), CATDS: 1.6735726463305099E-2): 0.805 µM
potency estimated from few doses (DDR1; compound concentrations: 100 nM and 1000 nM (sheet 'Samples'), CATDS: 1.7451025116255701E-2): 0.697 µM
potency estimated from few doses (DDR2; compound concentrations: 100 nM and 1000 nM (sheet 'Samples'), CATDS: 2.76833558022507E-2): 0.189 µM
potency estimated from few doses (PRKD2; CATDS: 1.4106382440731599E-2): 1.62 µM
potency estimated from few doses (SIK2; compound concentrations: 100 nM and 1000 nM (sheet 'Samples'), CATDS: 2.05809527554131E-2): 0.416 µM
potency estimated from few doses (SRC; CATDS: 1.6357706357996601E-2): 0.875 µM
potency estimated from few doses (TGFBR1; compound concentrations: 100 nM and 1000 nM (sheet 'Samples'), CATDS: 2.2276499347081799E-2): 0.333 µM

CNC1=NC(=O)/C(=C/c2ccc3ncccc3c2)S1 [RO4595949-000]
potency estimated from few doses (CDKL5; compound concentrations: 100 nM and 1000 nM (sheet 'Samples'), CATDS: 4.9375621350065603E-2): 2.15 µM
potency estimated from few doses (DYRK1A; compound concentrations: 100 nM and 1000 nM (sheet 'Samples'), CATDS: 0.10780330705145599): 0.209 µM
potency estimated from few doses (PRKD2; CATDS: 5.1323444817528999E-2): 1.77 µM

Cc1cccc(Nc2nc(NCCN)ncc2C(N)=O)c1 [GSK1292139B]
potency estimated from few doses (PRKD2; CATDS: 7.4938194739321201E-2): 1.25 µM
potency estimated from few doses (SIK2; compound concentrations: 100 nM and 1000 nM (sheet 'Samples'), CATDS: 8.4015516979832894E-2): 0.925 µM

O=C1N=C(NCCc2ccccc2F)S/C1=C\c1ccc2ncccc2c1 [RO4498483-000]
potency estimated from few doses (DYRK1A; compound concentrations: 100 nM and 1000 nM (sheet 'Samples'), CATDS: 8.8096211342070505E-2): 0.883 µM
potency estimated from few doses (FLT3; compound concentrations: 100 nM and 1000 nM (sheet 'Samples'), CATDS: 7.3322298638159894E-2): 1.52 µM

NC1=NC(=O)/C(=C/c2ccc3ncccc3c2)S1 [RO4569139-000]
potency estimated from few doses (DYRK1A; compound concentrations: 100 nM and 1000 nM (sheet 'Samples'), CATDS: 0.43183776325706602): 0.0393 µM

COc1ccccc1CNC1=NC(=O)/C(=C/c2ccc3ncccc3c2)S1 [RO4503315-000]
potency estimated from few doses (DYRK1A; compound concentrations: 100 nM and 1000 nM (sheet 'Samples'), CATDS: 8.6327639243549595E-2): 0.596 µM

CCN(CC)CCOc1ccc(Nc2ncc3cc(-c4c(Cl)cccc4Cl)c(=O)n(C)c3n2)cc1 [SB-601273]
potency estimated from few doses (ACVR1; [1]): 0.218 µM
potency estimated from few doses (CSK; [1]): 0.838 µM
potency estimated from few doses (DDR1; [1]): 0.165 µM
potency estimated from few doses (DDR2; [1]): 0.319 µM
potency estimated from few doses (EPHA1; [1]): 0.00259 µM
potency estimated from few doses (FLT3; [1]): 0.891 µM
potency estimated from few doses (FRK; [1]): 0.103 µM
potency estimated from few doses (LYN; [1]): 0.111 µM
potency estimated from few doses (MAPK14; [1]): 0.678 µM
potency estimated from few doses (SIK2; [1]): 0.0553 µM
potency estimated from few doses (SRC; CATDS: 2.2831439455092799E-2): 0.137 µM
potency estimated from few doses (TGFBR1; [1]): 0.27 µM

CS(=O)(=O)Cc1ccc(Nc2nccc(-c3c(-c4cccc(NC(=O)C5CCCCC5)c4)nn4ncccc34)n2)cc1 [GSK350559A]
potency estimated from few doses (DDR1; [1]): 0.401 µM
potency estimated from few doses (EGFR; [1]): 1.89 µM
potency estimated from few doses (FLT3; [1]): 0.66 µM

COc1ccc(-c2nc3n(c2-c2ccncc2)CCC3)cc1.COc1ccc(-c2nc3n(c2-c2ccncc2)CCC3)cc1.O=S(=O)(O)O.O=S(=O)(O)O [SKF-104493-B2]
potency estimated from few doses (ACAD11; compound concentrations: 100 nM and 1000 nM (sheet 'Samples'), CATDS: 0.103649602140053): 2.1 µM
potency estimated from few doses (MAPK14; compound concentrations: 100 nM and 1000 nM (sheet 'Samples'), CATDS: 0.181046976908248): 0.687 µM

CN(C)Cc1ccc(-c2ccc3c(Nc4ccc(Oc5ccccn5)cc4)ccnc3c2)o1 [GW567148X]
potency estimated from few doses (CSK; compound concentrations: 100 nM and 1000 nM (sheet 'Samples'), CATDS: 1.6993908707239901E-2): 1.76 µM
potency estimated from few doses (EPHA1; compound concentrations: 100 nM and 1000 nM (sheet 'Samples'), CATDS: 2.4503846064608301E-2): 0.577 µM
potency estimated from few doses (FLT3; compound concentrations: 100 nM and 1000 nM (sheet 'Samples'), CATDS: 2.7806184989220401E-2): 0.433 µM
potency estimated from few doses (FRK; compound concentrations: 100 nM and 1000 nM (sheet 'Samples'), CATDS: 2.1087873700944799E-2): 0.85 µM
potency estimated from few doses (GSK3A; compound concentrations: 100 nM and 1000 nM (sheet 'Samples'), CATDS: 2.2236241466677201E-2): 0.736 µM
potency estimated from few doses (GSK3B; compound concentrations: 100 nM and 1000 nM (sheet 'Samples'), CATDS: 1.84231194054994E-2): 1.3 µM
potency estimated from few doses (LYN; compound concentrations: 100 nM and 1000 nM (sheet 'Samples'), CATDS: 2.6094910864106001E-2): 0.499 µM
potency estimated from few doses (SRC; CATDS: 3.3500581656618303E-2): 0.297 µM

CN1CCN(Cc2ccc(-c3ccc4c(Nc5ccc(Oc6ccccn6)cc5)ccnc4c3)o2)CC1 [GW567140X]
potency estimated from few doses (EGFR; compound concentrations: 100 nM and 1000 nM (sheet 'Samples'), CATDS: 3.6910458353503803E-2): 1.18 µM
potency estimated from few doses (EPHA1; compound concentrations: 100 nM and 1000 nM (sheet 'Samples'), CATDS: 4.2699834629257603E-2): 0.76 µM
potency estimated from few doses (FLT3; compound concentrations: 100 nM and 1000 nM (sheet 'Samples'), CATDS: 5.7646545219248203E-2): 0.368 µM
potency estimated from few doses (FRK; compound concentrations: 100 nM and 1000 nM (sheet 'Samples'), CATDS: 3.6217931786021701E-2): 1.26 µM
potency estimated from few doses (LYN; compound concentrations: 100 nM and 1000 nM (sheet 'Samples'), CATDS: 3.5611600643533602E-2): 1.33 µM
potency estimated from few doses (SRC; CATDS: 4.7577990075445997E-2): 0.573 µM

O=S(=O)(CCOCc1ccc(-c2ccc3ncnc(Nc4ccc(OCc5cccc(F)c5)c(Cl)c4)c3c2)o1)c1ccccc1 [GW615311X]
potency estimated from few doses (ACAD11; compound concentrations: 100 nM and 1000 nM (sheet 'Samples'), CATDS: 2.2498747845654098E-2): 2.28 µM
potency estimated from few doses (ACVR1; compound concentrations: 100 nM and 1000 nM (sheet 'Samples'), CATDS: 2.7247604336379499E-2): 1.43 µM
potency estimated from few doses (CSK; compound concentrations: 100 nM and 1000 nM (sheet 'Samples'), CATDS: 2.6624527430589399E-2): 1.51 µM
potency estimated from few doses (EGFR; compound concentrations: 100 nM and 1000 nM (sheet 'Samples'), CATDS: 3.2602064025644098E-2): 0.997 µM
potency estimated from few doses (FRK; compound concentrations: 100 nM and 1000 nM (sheet 'Samples'), CATDS: 2.9445586686104801E-2): 1.22 µM
potency estimated from few doses (MAPK14; compound concentrations: 100 nM and 1000 nM (sheet 'Samples'), CATDS: 2.8626143180457999E-2): 1.29 µM
potency estimated from few doses (SRC; CATDS: 2.9038399213399499E-2): 1.25 µM

Fc1cc(Cl)ccc1Nc1ccnc2cc(-c3ccc(CN4CCOCC4)o3)ccc12 [GW560109X]
potency estimated from few doses (EPHA1; compound concentrations: 100 nM and 1000 nM (sheet 'Samples'), CATDS: 7.1072488518175297E-2): 0.699 µM
potency estimated from few doses (SIK2; compound concentrations: 100 nM and 1000 nM (sheet 'Samples'), CATDS: 7.4326552669870996E-2): 0.63 µM

CN1CCN(Cc2ccc(NC(=O)Nc3ccc(N(C)c4ccnc(Nc5ccc(CS(C)(=O)=O)cc5)n4)cc3)cc2)CC1.Cl [GW827654A]
potency estimated from few doses (DDR1; compound concentrations: 100 nM and 1000 nM (sheet 'Samples'), CATDS: 9.0540797508364801E-2): 0.147 µM
potency estimated from few doses (DDR2; compound concentrations: 100 nM and 1000 nM (sheet 'Samples'), CATDS: 5.9738771402131699E-2): 0.348 µM
potency estimated from few doses (FLT3; compound concentrations: 100 nM and 1000 nM (sheet 'Samples'), CATDS: 0.105116266606525): 0.112 µM

COc1cc2ncn(-c3cc(OCCCc4ccccc4)c(C(N)=O)s3)c2cc1OC [GSK205189A]
potency estimated from few doses (GSK3A; [1]): 0.575 µM
potency estimated from few doses (GSK3B; [1]): 1.11 µM

N#Cc1cccc(Nc2nccc(-c3cnn4ncccc34)n2)c1 [GW778894X]
potency estimated from few doses (ACAD11; [1]): 0.228 µM
potency estimated from few doses (CDKL5; [1]): 0.00682 µM
potency estimated from few doses (DYRK1A; [1]): 0.0359 µM
potency estimated from few doses (FLT3; [1]): 0.137 µM
potency estimated from few doses (GSK3A; [1]): 0.0283 µM
potency estimated from few doses (GSK3B; compound concentrations: 100 nM and 1000 nM (sheet 'Samples'), CATDS: 5.9931823260346899E-2): 0.0212 µM

c1ccc(Oc2ccc(Nc3ccnc4cc(-c5ccc(CN6CCCCC6)o5)ccc34)cc2)nc1 [GW567143X]
potency estimated from few doses (EPHA1; compound concentrations: 100 nM and 1000 nM (sheet 'Samples'), CATDS: 6.2167566437911E-2): 0.315 µM
potency estimated from few doses (FLT3; compound concentrations: 100 nM and 1000 nM (sheet 'Samples'), CATDS: 0.15169843184363399): 0.0609 µM
potency estimated from few doses (FRK; compound concentrations: 100 nM and 1000 nM (sheet 'Samples'), CATDS: 3.9738345055864897E-2): 1.1 µM
potency estimated from few doses (LYN; compound concentrations: 100 nM and 1000 nM (sheet 'Samples'), CATDS: 4.1336056970238899E-2): 0.956 µM
potency estimated from few doses (SRC; CATDS: 5.3011588623511699E-2): 0.464 µM
